LAP4 TOR yeast – modulators of TOR pathway LAP4-GFP in S. cerevisiae | S. cerevisiae LAP4-GFP multiplex, flow cytometry GFP, 3 h; median GFP as percent of DMSO wells | GFP response vs DMSO, % at 10 µM | 0.34% of 320,000 active;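 active = GFP response vs DMSO above a set limit, about the screen mean plus 3 SD, cut at about 150% in these data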
AGP1 TOR yeast – modulators of TOR pathway AGP1-GFP in S. cerevisiae | 0.02% of 320,000 active | AID 2066 | GFP response vs DMSO, % at 10 µM | S. cerevisiae AGP1-GFP multiplex flow cytometry, 3 h; GFP as percent of DMSO wells;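 active = GFP response relative to DMSO above a set limit, near screen average plus 3 SD, cut at about 150% in these data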;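 also: median GFP channel fluorescence of the gated AGP1 strain per well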
RPL19A-GFP yeast – yeast TOR pathway RPL19A-GFP modulation; S. cerevisiae RPL19A-GFP strain, flow cytometry, 3 h; active compounds read low; percent response vs DMSO, % at 10 µM; 0.3% of 330,000 active;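 active = percent response vs DMSO below 50%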;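 also: median channel GFP fluorescence of the barcoded RPL19A-GFP strain; lower means less RPL19A-GFP as with rapamycin TOR inhibition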
CIT2-GFP yeast – yeast TOR pathway CIT2-GFP modulation. S. cerevisiae CIT2-GFP strain, flow cytometry, 3 h; 100 means same as DMSO wells. GFP response vs DMSO, % at 10 µM. 0.065% of 320,000 active. AID 2029;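 active = GFP response relative to DMSO above a set limit, near the screen mean plus 3 SD, cut at about 150% in these data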;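 also: ratio of well median GFP fluorescence to mean of DMSO wells on the plate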
Efflux pump mplx – inhibitors of Candida antifungal efflux pumps expressed in yeast; S. cerevisiae Candida pump triplex, Nile Red efflux; inhibition, % at 10 µM; 0.44% of 330,000 active; AID 485275;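 active = plate passing quality check with inhibition over a set limit, or well fluorescence over plate mean plus 4 SD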;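 also: Nile Red retained in pooled yeast measured as flow cytometry median fluorescence; higher means more Nile Red kept so more efflux inhibition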
MEP2-GFP yeast – yeast TOR pathway MEP2-GFP modulation. S. cerevisiae MEP2-GFP strain, flow cytometry GFP, 3 h; 100% = DMSO control level. GFP response vs DMSO, % at 10 µM. 0.51% of 330,000 active. AID 2016;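 active = GFP response versus DMSO above a set limit, roughly screen mean plus 3 SD, cut at about 180% in these data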;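 also: median GFP fluorescence of the barcode-gated MEP2-GFP cells per well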
LAP4-GFP pick2 – yeast LAP4-GFP modulation, second cherry pick; S. cerevisiae LAP4-GFP strain, flow cytometry GFP, 3 h; 20% of 590 active; GFP response vs DMSO, % at 10 µM; shares compounds with LAP4 TOR yeast; AID 2621;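 active = GFP signal as percent of the solvent control above about 150%, meaning raised reporter expression, limit read from the data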
MEP2-GFP pick2 – yeast MEP2-GFP modulation, second cherry pick. shares compounds with LAP4 TOR yeast. S. cerevisiae MEP2-GFP strain, flow cytometry GFP, 3 h. GFP response vs DMSO, % at 10 µM. 10% of 590 active. AID 2622;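 active = GFP signal above 150% of the solvent control wells, that is a rise of more than half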;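 also: median channel GFP fluorescence of all gated yeast cells per well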
RPL19A-GFP pick2 – reconfirmed modulator of RPL19A-GFP TOR reporter in yeast | shares compounds with LAP4 TOR yeast | S. cerevisiae RPL19A-GFP strain, flow cytometry GFP, 3 h; active compounds read low; 100% means same as DMSO wells | GFP response vs DMSO, % at 10 µM | 3% of 590 active | AID 2623;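 active = under 65% GFP response relative to DMSO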;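 also: median GFP channel fluorescence per well over the all cells gate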
CIT2 GFP CP2 – second confirmation of modulators of TOR reporter CIT2-GFP in yeast. GFP response vs DMSO, % at 10 µM. 8% of 590 active. AID 2624. shares compounds with LAP4 TOR yeast. S. cerevisiae CIT2-GFP strain, flow cytometry GFP, 3 h; DMSO control wells read 100%;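 active = GFP response vs DMSO above about 150%, limit read from the data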;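 also: median green fluorescence per well over all gated yeast cells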
AGP1-GFP pick2 – second confirmation of modulators of TOR reporter AGP1-GFP in yeast | percent response vs DMSO, % at 10 µM | shares compounds with LAP4 TOR yeast | 590 tested, under 10 active | S. cerevisiae AGP1-GFP strain, flow cytometry GFP, 3 h | AID 2643;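 active = over 150 percent of DMSO response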;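 also: median GFP channel fluorescence over all cells without mother daughter split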
s288c autofluor – compound is autofluorescent in yeast s288c cells | S. cerevisiae s288c, 520 nm autofluorescence, flow cytometry, 3 h; active compounds read high; zero means same as solvent-only cells | shares compounds with LAP4 TOR yeast | fluorescence change (kMESF span) at 33 µM | 610 tested, under 10 active;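 active = fluorescence span over the dose series, or activity score, above about 33, limit read from the data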
Yeast autofl DR – yeast s288c autofluorescence artifact in dose response; shares compounds with LAP4 TOR yeast; S. cerevisiae s288c parental, compound autofluorescence, flow cytometry, 3 h; fluorescence change (span) at 33 µM; 110 tested, under 10 active; AID 488829;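 active = fluorescence change span, or the activity score built from it, above 25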
TORC1 bypass – wildtype yeast growth loss with TORC1 bypass cells unaffected; shares compounds with LAP4 TOR yeast; growth rating (0-3) at 30 µM; S. cerevisiae BY4741 spot growth rating, 48-72 h; active compounds read low; 120 tested, under 10 active;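 active = growth rating at most 1 for wild type yeast while the TORC1 bypass strain still grows fully, rated 3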
A number is an active result; . = inactive; / = no result shown. Shown are actives, neighbours in structure and some others; about 1.3% of the full set was active somewhere.

SMILES	LAP4 TOR yeast	AGP1 TOR yeast	RPL19A-GFP yeast	CIT2-GFP yeast	Efflux pump mplx	MEP2-GFP yeast	s288c autofluor	others
N#Cc1ccc(C(=O)NC(=S)N2CCN(C=O)CC2)cc1	.	.	.	.	.	.	/
CCn1c(=O)c(C(=O)Nc2nc3ccccc3[nH]2)c(O)c2ccccc21	176.3	.	.	.	.	.	.
COc1cccc(NC(=O)Cc2ccccc2)c1	.	.	.	.	.	.	/
C=CCn1c(SCC(=O)NC(=O)NCCC)nnc1C1CCCCC1	.	.	/	.	.	.	/
CCOC(=O)c1ccc(NC(=O)Nc2ncccc2C)cc1	.	.	.	.	.	.	/
C=CCNC(=O)/C(C#N)=C/c1ccc(OS(=O)(=O)c2ccc(C)cc2)c(OC)c1	185.6	.	.	.	.	.	/	LAP4-GFP pick2=.;MEP2-GFP pick2=.;RPL19A-GFP pick2=.;CIT2 GFP CP2=.;AGP1-GFP pick2=.
CCC(=O)Nc1ccc(NC(=O)c2cc3ccccc3o2)cc1	.	.	.	.	.	.	.
COc1ccc(NC(=O)Cc2ccccc2)cn1	.	.	.	.	.	.	/
N=c1c(C(=O)NCc2ccc3c(c2)OCO3)cc2c(=O)n3ccccc3nc2n1Cc1cccnc1	.	.	.	.	.	.	/
Cc1ccc2c(c1)[C@H]1[C@H](CO2)[C@H](c2ccccc2)[C@]2(C)C(=O)Nc3cc(Cl)ccc3C(=O)N12	.	.	.	.	.	.	/
Cc1ccc(NC(=O)CSc2ncc3ccccn23)cc1	.	.	.	.	.	.	/
COc1ccc(Oc2nc(C)nc3c2oc2ccccc23)cc1	.	.	.	/	.	.	/
C/C(=N\NC(=O)c1ccc(C(C)(C)C)cc1)c1ccccn1	/	/	/	/	/	/	/	Yeast autofl DR=.;TORC1 bypass=.
O=C(O)c1cccc(CN2C(=O)S/C(=C/c3cccc([N+](=O)[O-])c3)C2=O)c1	.	.	.	.	.	.	/	LAP4-GFP pick2=.;MEP2-GFP pick2=.;RPL19A-GFP pick2=.;CIT2 GFP CP2=.;AGP1-GFP pick2=.
Clc1cc2cccnc2c2ncccc12	168	.	.	.	.	.	/	LAP4-GFP pick2=.;MEP2-GFP pick2=.;RPL19A-GFP pick2=.;CIT2 GFP CP2=.;AGP1-GFP pick2=.
CC(=O)Oc1ccc(/C=c2\sc3ncnn3c2=O)cc1	152.9	.	.	.	.	.	.
COc1cc(NC(=O)c2ccccc2[N+](=O)[O-])ccc1NC(=O)c1cc2ccccc2o1	.	.	.	.	.	.	.
Oc1c(I)cc(Cl)c2cccnc12	286	.	.	.	.	.	.	LAP4-GFP pick2=226;MEP2-GFP pick2=216;RPL19A-GFP pick2=.;CIT2 GFP CP2=176;AGP1-GFP pick2=.;Yeast autofl DR=.;TORC1 bypass=.
CCCc1nnc(NC(=O)c2c(O)c3cccc4c3n(c2=O)CCC4)s1	.	.	.	.	.	.	.	LAP4-GFP pick2=.;MEP2-GFP pick2=.;RPL19A-GFP pick2=49.9;CIT2 GFP CP2=.;AGP1-GFP pick2=.
O=C1C=C(Nc2ccc(Cl)cc2)C(=O)N1c1ccc(Cl)cc1	.	.	.	.	.	.	.	LAP4-GFP pick2=.;MEP2-GFP pick2=.;RPL19A-GFP pick2=.;CIT2 GFP CP2=.;AGP1-GFP pick2=.
O=C(Cc1ccccc1)NNc1c2ccccc2nc2ccccc12	.	.	.	.	.	.	/
CCNc1ccc2noc3c2c1C(=O)c1ccccc1-3	.	.	.	.	.	.	/
O=c1[nH]c(SCc2ccc(Cl)cc2)nc2[nH]ncc12	.	.	.	.	.	.	/
COc1ccc(NC(=O)/C(Cl)=C(/Cl)S(=O)Cc2ccccc2)cn1 (stereo not given)	288.2	.	.	.	.	.	.
O=c1cc(CSc2ccc(Cl)cc2)nc(-c2ccccn2)[nH]1	211	.	.	.	.	.	.	LAP4-GFP pick2=264;MEP2-GFP pick2=169;RPL19A-GFP pick2=.;CIT2 GFP CP2=.;AGP1-GFP pick2=.;Yeast autofl DR=.;TORC1 bypass=.
SMILES	LAP4 TOR yeast	AGP1 TOR yeast	RPL19A-GFP yeast	CIT2-GFP yeast	Efflux pump mplx	MEP2-GFP yeast	s288c autofluor	others
CCc1nc2ccccc2c(=O)n1NC(=O)c1c(O)c2ccccc2n(CC)c1=O	.	.	.	.	.	.	.	LAP4-GFP pick2=.;MEP2-GFP pick2=223.6;RPL19A-GFP pick2=42.2;CIT2 GFP CP2=168.3;AGP1-GFP pick2=.
COc1cccc(N2CC(=O)N(NC(=O)c3sc4nc(C)cc(C)c4c3N)CC2=O)c1	.	.	.	.	.	.	/
O=C(N/N=C/c1cccs1)c1ccccn1	.	.	.	.	.	.	/
Cc1cccc(NC(c2ccc(C)s2)c2ccc3ccc(C)nc3c2O)n1 (stereo not given)	176.5	.	.	.	.	.	.
Cn1c(=O)c2c(ncn2CCOc2ccc(Br)cc2)n(C)c1=O	.	.	.	.	.	.	/
Cc1ccc(S(=O)(=O)/C(C#N)=C/c2c(Oc3ccc(Cl)cc3)nc3c(C)cccn3c2=O)cc1	.	.	.	.	.	383.6	/	LAP4-GFP pick2=.;MEP2-GFP pick2=.;RPL19A-GFP pick2=.;CIT2 GFP CP2=.;AGP1-GFP pick2=.
COc1ccc(N2CCN(C(=O)c3ccccc3)CC2)c([N+](=O)[O-])c1	189	.	.	.	.	.	.
CCN1CCN(C(=O)C2=CC(c3ccc(OC)cc3)=NS(=O)(=O)N2C)CC1	167	.	.	.	.	.	/	LAP4-GFP pick2=.;MEP2-GFP pick2=.;RPL19A-GFP pick2=.;CIT2 GFP CP2=.;AGP1-GFP pick2=.
Cc1ccc(-n2c(=O)[nH]c3c(C(N)=O)nc(C(C)C)nc32)cc1	.	.	.	.	.	.	/
CN1C(=O)[C@@H]2C[C@@]3([C@@]45C[C@H]6C(=O)N(C)[C@@H](Cc7ccccc7)C(=O)N6[C@@H]4Nc4ccccc45)c4ccccc4N[C@H]3N2C(=O)[C@@H]1Cc1ccccc1	154.6	.	.	.	.	.	/	LAP4-GFP pick2=.;MEP2-GFP pick2=.;RPL19A-GFP pick2=.;CIT2 GFP CP2=.;AGP1-GFP pick2=.
COc1ccc(NC(=O)N2CCC(C(=O)c3ccc(F)cc3)CC2)cc1	400	.	.	.	.	.	/	LAP4-GFP pick2=.;MEP2-GFP pick2=.;RPL19A-GFP pick2=.;CIT2 GFP CP2=.;AGP1-GFP pick2=.
O=[N+]([O-])c1ccc(S(=O)(=O)c2cccc(C(F)(F)F)c2)nc1	/	/	.	/	.	.	.	Yeast autofl DR=.;TORC1 bypass=.
Cn1c(=O)c2c(ncn2CC(=O)OCC(=O)Nc2ccccc2)n(C)c1=O	.	.	.	.	.	.	/
